High-throughput results from PubChem.
Myeloid diff MLP: induction of myeloid progenitor differentiation, primary screen, cell-based, flow cytometry, MLPCN library; ER-HoxA9 myeloid progenitors, lysozyme-GFP differentiation; calls only at 10 µM; actives 1% (n = 360,000);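 active = normalized GFP-positive differentiation at or above the plate's own cutoff, the solvent-only control mean plus 3 SD; inconclusive = no clear call, values can overlap the other calls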;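 also: cells exposed to compound for four days before flow analysis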
Cardio protect: cardioprotection against H2O2-induced cell death, primary screen, uHTS, H9c2 cells, ATPLite luminescence; H9c2 cardiomyocytes, H2O2 injury protection, 2 h; protection from H2O2 cell death, % at 20 µM; actives 0.63% (n = 360,000);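 active = compounds giving at least 50% protection of heart cells from peroxide-induced death in the single-dose screen, raw or plate-pattern-corrected value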;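 also: 0% = DMSO wells with peroxide and 100% = DMSO wells without peroxide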
beta cell repl: inducers of MIN6 beta-cell proliferation, primary screen, ATP luminescence, uHTS; MIN6 cells proliferation, ATPlite luminescence, 48 h; cells starved in 0.2% serum; 100% = growth in 10% serum; proliferation, % at 10 µM; actives 0.29% (n = 330,000);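 active = compounds whose signal lies at least 3.5 SD above the mean of all wells on their plate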;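 also: 0% = DMSO-treated cells in low-serum medium and 100% = 10% serum control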
hiPSC survival: enhancers of single-cell hiPSC survival, primary screen, ATPlite luminescence; actives 0.044% (n = 360,000); 100% = ROCK inhibitor wells, 0% = DMSO; survival enhancement, % at 20 µM; in the data active = survival enhancement above about 18%;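 also: cells exposed to compounds for 16 hours before the ATP read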
ABCB6 inh 2: ABCB6 transporter inhibitors, primary screen, K562-ABCB6 cells, flow cytometry, MLPCN library; ATP-binding cassette sub-family B member 6 (Homo sapiens), Q9NP58; K562-ABCB6 porphyrin accumulation, 1 h; hits give low values; fluorescence ratio to DMSO, % at 10 µM; actives 0.19% (n = 360,000); AID 602162, 2011;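 active = fluorescence ratio to DMSO below 75%, the collection mean minus 3 SD; inconclusive = too few cells collected in the well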;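 also: signal is porphyrin accumulated inside mitochondria; 100% equals median channel fluorescence of DMSO control wells; lower ratio means ABCB6 inhibition with less porphyrin fluorescence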
An asterisk follows results filed as active; i = inactive; ? = inconclusive; . = no result given; + = active, no number. Compounds with a hit are over-represented: about 2.2% of the library has one in this group of screens.

SMILES | Myeloid diff MLP | Cardio protect | beta cell repl | hiPSC survival | ABCB6 inh 2
CC(=O)Nc1ccc2c(c1)C(=O)c1ccccc1C2=O | i | 4 | -2 | -2 | 101
CS(=O)(=O)NN1C(=O)c2ccccc2NC1c1c[nH]c2ccccc12 (centres undefined) | + | 34 | 4 | -2 | 314
O=C1N/C(=C\c2ccccc2)c2ccccc21 | + | 12 | -3 | 7 | 86
COc1ccc2cc(CN(CC3CCCO3)S(=O)(=O)c3ccc(C(C)=O)cc3)c(=O)[nH]c2c1 (centres undefined) | + | 5 | -2 | 0 | 97
Cc1cccc(NC(=O)CN2C(=O)N/C(=C/c3ccc(C)s3)C2=O)c1 | + | -3 | 0 | 1 | 146
O=C(CC(=O)NCc1cccnc1)NCc1cccnc1 | i | 13 | -2 | 0 | 90
COc1ccc(CCC(=O)NCCc2ccc(Cl)cc2)cc1 | i | 0 | 0 | 0 | 98
Cc1ccccc1C(=O)NNC(=O)c1cccn1C | i | 8 | -1 | 0 | 86
O=C(CSc1nc2ncc(Cl)cc2[nH]1)c1c[nH]c2ccccc12 | + | 7 | -3 | 1 | 112
Cn1c(=O)c2c(nc(CN3CCc4ccccc4C3)n2Cc2cccc(Cl)c2)n(C)c1=O | + | 22 | -7 | -2 | 93
O=S(=O)(Nc1nc2ccccc2s1)c1ccc(Br)s1 | + | -12 | 0 | -1 | 92
CN(Cc1ccccc1)C(=O)CN1CCN(S(=O)(=O)c2ccccc2F)CC1 | i | 0 | . | 26* | 93
O=C(OCc1c(F)cccc1Cl)c1cnc2ccccc2n1 | i | -1 | 7 | 0 | 99
COc1cc(NS(=O)(=O)c2ccc3c(c2)oc(=O)n3C)cc(OC)c1OC | + | -18 | 0 | 0 | 96
Nc1ccc2nc(-c3ccccc3)[nH]c2c1 | + | 6 | -5 | -4 | 94
COC(=O)C1=CO[C@@H](O)C2C(CO)=CCC12 (some centres undefined) | i | 0 | 3 | 4 | 95
CC(C)(C)NC(=O)COC(=O)c1c2c(nc3ccccc13)CCC2 | i | 50* | 2 | 0 | 100
COc1cccc(OCCOCCN(C)CCO)c1 | + | -7 | -3 | 0 | 162
Cc1cc(C)n2nc(SCc3ccc(F)cc3Cl)nc2n1 | i | -1 | 3 | 0 | 91
Cc1ccc(C)c(S(=O)(=O)N2CCN(C(=O)CCc3nc4ccccc4c(=O)[nH]3)CC2)c1 | i | 57* | -3 | 1 | 100
Nc1sccc1C(=O)NCc1ccccc1 | + | . | . | . | .
Cc1c(C(=O)NCc2ccc(Cl)c(Cl)c2)sc(=O)n1Cc1ccc(S(C)(=O)=O)cc1 | i | -6 | . | 3 | 101
O=C(NCc1ccco1)c1ccc2c(c1)N(Cc1ccc(Cl)cc1)CCS2 | i | -5 | -6 | 0 | 97
Cc1nc(-c2ccc(O)c(O)c2)cs1 | i | 61* | -6 | -4 | 106
CC(=O)Nc1ccc2c3c(cccc13)C(=O)N(c1ccccc1)C2=O | i | -3 | 1 | -2 | 95
SMILES | Myeloid diff MLP | Cardio protect | beta cell repl | hiPSC survival | ABCB6 inh 2
COc1cc(OC)c(OC)cc1/C=C/C(=O)c1ccc(NS(=O)(=O)c2ccc(C)cc2)cc1 | + | -9 | -4 | -1 | 123
CCOc1cc(C(=O)OC(C)C(=O)Nc2ccc(S(N)(=O)=O)cc2)ccc1OCC(=O)N1CCOCC1 (centres undefined) | i | -6 | -2 | 0 | 102
Cn1nc(-c2ccc(Cl)cc2)c2cc(C(=O)N3CCN(C(=O)c4ccco4)CC3)sc21 | + | 1 | -6 | -2 | 104
Cc1cc(C)n2nc(SCCOc3ccc(F)cc3)nc2n1 | + | -7 | -4 | 2 | 155
Cc1sc2nc(CSCC(=O)NC(C)(C)C)[nH]c(=O)c2c1C | i | 39 | -4 | 1 | 115
Cc1cc(C)cc(NC(=O)CSc2ccc(-c3ccccn3)nn2)c1 | i | 67* | -6 | 0 | 94
Cc1cccc(-n2c(C)n[nH]c2=S)c1 | i | 1 | 2 | 1 | 98
CC(=O)N1CCc2cc(S(=O)(=O)CCC(=O)N3CCN(c4ccccc4)CC3)ccc21 | i | -6 | -1 | 0 | 85
COc1ccc(C2/C=C\CN(S(=O)(=O)c3cccc4cccnc34)CC(=O)N2Cc2ccc(F)cc2)cc1 (centres undefined) | i | 50* | -4 | 0 | 91
O=C(c1cccc(F)c1)N1CCC2(CC1)NCCc1[nH]cnc12 | + | 1 | -3 | 1 | 98
O=[N+]([O-])c1cn(Cc2ccc(Cl)cc2)cn1 | i | 2 | -1 | 0 | 102
CCN1CCSc2ccc(C(=O)NCc3ccccc3C)cc21 | i | 7 | 5 | 0 | 98
COc1ccc(OC)c2cc3ccccc3cc12 | + | -15 | . | 0 | 110
O=S(=O)(Nc1ccccc1F)c1ccc2nsnc2c1 | i | 5 | -4 | 0 | 99
Cc1nn(-c2ccc([N+](=O)[O-])cc2)c2c1C(c1cccc(Br)c1)N1C(=N2)C(=O)Nc2ccccc21 (centres undefined) | i | 56* | -6 | 4 | 97
COc1cc(/C=N/NC(=O)c2cccnc2)ccc1OS(=O)(=O)c1cc(C)ccc1C | i | 62* | . | 3 | 89
Cc1ccc(O)c(Nc2ncnc3ccc([N+](=O)[O-])cc23)c1 | i | 9 | -1 | 0 | 98
COc1ccc(OCC(=O)Nc2c3c(nn2C(C)(C)C)CS(=O)(=O)C3)cc1 | + | 0 | 4 | 1 | 98
O=c1sc(Nc2ccccc2)nc2ccsc12 | i | -5 | -1 | 1 | 102
COc1ccc(-c2cc(C(=O)Nc3ccccc3N3CCOCC3)c3ccccc3n2)cc1OC | i | 62* | 3 | 1 | 93
Cc1cccc(NC(=O)COc2cccc3c2CCNC3=O)c1 | i | 59* | . | 0 | 91
